Only some compounds are listed: those with a hit (about 2.9% of all), similar ones and a draw of the others.
EPAC1 agonist – human EPAC1 agonism, validation; O95398; EPAC1 Rap1b BODIPY-GDP exchange, fluorescence; Potency, µM, for inactives: max response, positive = active, actives largely listed as activators; 16,000 tested, 1% active; also: nearly all actives have a fitted effect of over 70% in size
EPAC2 ant val – validation of human EPAC2 antagonists | Q8WZA2 | EPAC2 Rap1B BODIPY-GDP exchange, fluorescence | Potency, µM (titrated, usually from 112 µM), inactives show at the top dose activity, negative = inhibition, usual class: inhibitors | 16,000 tested, 1.7% active;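 also: 100% = activation by cAMP agonist control; nearly all actives have a fitted effect of over 40% in size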
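Fluorescent exchange read-out: 100 nM EPAC2 with 250 nM RAP1B–BODIPY-GDP and 50 uM GDP; BODIPY-GDP release lowers fluorescence. Read at 480/540 nm every 5 min for 30 min at room temperature; normalized to 6.5 mM cAMP.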
Numbers without * were called inactive; i = inactive; ? = inconclusive; ! = a repeat was not active; [ ] = dose if it differs, or a comment. Calls follow the shape of the dose curve; as a rule, active = well fitted curve in the direction sought with a large enough effect; inconclusive = small, poorly fitted or top-dose-only effect, or another doubt; inactive = no such curve, though single readings can be large; an effect the other way counts as inactive or inconclusive. Unless noted, % is scaled to controls: 0 for no effect and ±100 for the full control effect; potency is read from the fitted curve at half-maximal effect.

SMILES | EPAC1 agonist | EPAC2 ant val
CN(Cc1ccco1)c1ncncc1-c1ccccc1Cl | ? | 5%
COc1ncc2ncc(=O)n(Cc3cccs3)c2n1 | 3% | -21%
CC(C)=CCc1c(O)cc(C)oc1=O | -12% | 0%
CC(C)C[C@@H]1NC(=O)[C@H](CCCN)NC(=O)[C@H](C(C)C)NC(=O)[C@@H]2CCCN2C(=O)[C@@H](Cc2ccccc2)NC(=O)[C@H](CC(C)C)NC(=O)[C@H](CCCN)NC(=O)[C@H](C(C)C)NC(=O)[C@@H]2CCCN2C(=O)[C@@H](Cc2ccccc2)NC1=O | -38% | ?
CN(C)c1ccc(/C=C/c2ccnc3c(-c4ccccc4)cccc23)cc1 | ? | -16%
C[C@H](CSC(=O)c1ccccc1)C(=O)N1C[C@@H](Sc2ccccc2)C[C@H]1C(=O)O | -21% | 5%
COc1ncc2nc(CCc3ccccc3)c(=O)n(-c3ccccc3)c2n1 | ? | -44%
CCCCOCCOCCOCc1cc2c(cc1CCC)OCO2 | -3% | 50µM*!
CN(C)c1ccc(/C=C/c2cc(N(C)C)nc3ccccc23)cc1 | -15% | ?
CC[C@@H](C(=O)O)[C@@H]1O[C@@H]([C@@H](C)[C@H](O)[C@H](C)C(=O)[C@H](CC)[C@H]2O[C@]3(C=C[C@@H](O)[C@]4(CC[C@@](C)([C@H]5CC[C@](O)(CC)[C@H](C)O5)O4)O3)[C@H](C)C[C@@H]2C)[C@@H](C)C[C@@H]1C | -43% | 16%
Brc1c(Br)c(Br)c2n[nH]nc2c1Br | -25% | 40µM*
C[C@@]12C(=O)OC(=O)[C@@]1(C)[C@@H]1CC[C@@H]2O1 | -12% | 56µM*
COC(=O)c1c(C)c2c(c(C)c1O)OC(=O)c1c(C)c(Cl)c(O)c(Cl)c1O2 | -23% | 2.5µM*
CN(C)c1ncc2nc(-c3cccs3)c(=O)n(C[C@H]3CCCO3)c2n1 | 112µM* | 36%
C=CCCCCCCCCCCCC(O)CC(O)COC(C)=O (centres undefined) | -118% | ?
OC(C1=C/C(=C\c2ccncc2)c2ccccc21)c1ccncc1 (centres undefined) | 3% | ?
Cc1cc2nc3c(=O)[nH]c(=O)nc-3n(C[C@H](O)[C@H](O)[C@H](O)COP(=O)(O)OP(=O)(O)OC[C@H]3O[C@@H](n4cnc5c(N)ncnc54)[C@H](O)[C@@H]3O)c2cc1C | 112µM* | i
COc1cccc(-c2nc(NCc3ccc(OC)cc3OC)c3ccccc3n2)c1 | ? | -21%
O=c1oc2c(O)c(O)cc3c(=O)oc4c(O)c(O)cc1c4c23 | 79µM*! | i
COc1cccc(-c2nc3cc(SC)ccc3cc2CN(C(=O)c2sccc2C)C2CC2)c1 | ? | 40µM*
OCCCNCc1cc2ccc(F)cc2nc1N1CCN(c2cccc(Cl)c2)CC1 | 2% | -20%
COc1ccccc1-c1cc(N(C)Cc2ccco2)ncn1 | -27% | ?
CC(=O)N[C@@H](Cc1c[nH]c2ccccc12)C(=O)OCc1cc(C(F)(F)F)cc(C(F)(F)F)c1 | 5% | 45µM*!
CCCCC/C=C\CCC(=O)N[C@H]1[C@H](Oc2c3cc4cc2Oc2ccc(cc2Cl)[C@@H](O[C@@H]2O[C@H](CO)[C@@H](O)[C@H](O)[C@H]2NC(C)=O)[C@@H]2NC(=O)[C@H](NC(=O)[C@@H]4NC(=O)[C@H]4NC(=O)[C@@H](Cc5ccc(c(Cl)c5)O3)NC(=O)[C@H](N)c3ccc(O)c(c3)Oc3cc(O)cc4c3)c3ccc(O)c(c3)-c3c(O[C@H]4O[C@H](CO)[C@@H](O)[C@H](O)[C@@H]4O)cc(O)cc3[C@@H](C(=O)O)NC2=O)O[C@H](CO)[C@@H](O)[C@@H]1O | -122% | 35%
CO/N=C(\C(=O)N[C@@H]1C(=O)N2C(C(=O)O)=C(CSC(=O)c3ccco3)CS[C@H]12)c1csc(N)n1 | -8% | 3%
SMILES | EPAC1 agonist | EPAC2 ant val
OC1(c2cccnc2)CCN(Cc2ccc3c(c2)CN(Cc2cccc(C(F)(F)F)c2)CCO3)CC1 | 18% | -29%
COc1cccc(-c2nc3cc(SC)ccc3cc2CN(C(=O)c2csc(C)n2)C2CC2)c1 | -2% | 16µM*
O=C1NC(=O)[C@H]2[C@@H]1[C@@H]1C=C[C@H]2C1 | 8% | -10%
CC(=O)OCC(=O)[C@@]1(O)CC[C@H]2[C@@H]3CCC4=CC(=O)CC[C@]4(C)C3=CC[C@@]21C | -11% | -3%
COc1ccc(CNc2ccnc(-c3cccc(C#N)c3)n2)c(OC)c1 | 112µM* | -51%
CC(=O)c1ccc2oc3ccccc3c(=O)c2c1 | 2% | 18%
CCC(=O)O[C@@H]1CC(=O)O[C@H](C)C/C=C/C=C/[C@H](O)[C@H](C)C[C@H](CC=O)[C@H](O[C@@H]2O[C@H](C)[C@@H](O[C@H]3C[C@@](C)(O)[C@@H](OC(=O)CC)[C@H](C)O3)[C@H](N(C)C)[C@H]2O)[C@H]1OC | -12% | -11%[56.6 µM]
CN(C)c1ccc(/C=C/c2c3c(nc4ccccc24)CCCC3)cc1 | 100µM* | 84%
COc1cc(CNC(=O)CCCC/C=C/C(C)C)ccc1O | -36% | 40µM*!
COc1ccc2[nH]c(-c3ccccc3)c(CCNC(C)=O)c2c1 | -3% | ?
Cc1nc(CC(=O)NCC2Cc3cc(F)cc(-c4ccc(F)c(C)c4)c3O2)cs1 (centres undefined) | 11% | -48%
CC(=O)Oc1ccc2c(c1)CCC1C2CC[C@]2(C)C(OC(C)=O)CCC12 (some centres undefined) | ? | -21%
CCNc1ncc2nc(-c3cccs3)c(=O)n(C[C@H]3CCCO3)c2n1 | -11% | 3%
CO[C@H]1C[C@@H]2CC[C@@H](C)[C@@](O)(O2)C(=O)C(=O)N2CCCC[C@H]2C(=O)O[C@H]([C@H](C)C[C@@H]2CC[C@@H](O)[C@H](OC)C2)CC(=O)[C@H](C)C=C(C)[C@@H](O)[C@@H](OC)C(=O)[C@H](C)C[C@H](C)/C=C/C=CC=C1C | -64% | ?
COc1ccc(CNc2ccnc(-c3ccc4c(c3)OCO4)n2)c(OC)c1 | 15% | -24%
Cn1nccc1C(=O)NCC1CCC2(CCN(Cc3ccc(-c4ccc(Cl)cc4)o3)CC2)O1 (centres undefined) | -4% | -10%
CC(C)C[C@@H](COc1ccccc1)N1CCN(CCc2ccccc2)CCC1=O | -12% | 32µM*
COc1cc(O)c2c(=O)cc(C)oc2c1CC=C(C)C | ? | 32µM*
c1cnc2cc3c(cc2n1)[C@@H]1CNC[C@H]3C1 | 10% | -3%
NC1=NC2C(N=C(Br)N2[C@@H]2O[C@H]3COP(=O)(O)O[C@@H]3[C@@H]2O)C(=O)N1 (some centres undefined) | 17% | ?
Cc1ccc2ncc(C)c(/C=C/c3ccc(N(C)C)cc3)c2c1 | -25% | -23%
COc1ccc(SC[C@H](Cc2ccccc2)N2CC[C@@H](C)CCC2=O)cc1 | 5% | 40µM*
Cc1cccc(N(C)C(=S)Oc2ccc3c(c2)CCC3)c1 | 24% | -12%
CCCCCCCC/C=C\CCCCCCCC(=O)N[C@@H](CO)Cc1ccc(O)cc1 | -58% | 20µM*
Cc1cc2nc(N3CCCN(Cc4cccn4-c4ncccn4)CC3)nc(C)c2cc1C | 7% | -20%

Source: PubChem
